# The OligoGym collection
# Target: COPS8
# Experiment: pooled miR-30 sensor sort-seq; sequence = guide strand
# Details: shRNA
# Note: reference of the scale not given here.
row,Sequence,sensor-assay potency score (higher = more potent)
1,TTTTTGAAACTAAAGGCGCTTT,-0.00727
2,ATTCTTTGTCCTACTGACCAAA,-1.48
3,TTGTTGCATCTCTAAGTGCTTC,-1.16
4,TTGATGGTTGTATAGATCCCAG,-1.45
5,TTTCTGGGCAGAACCATTCTTG,-0.632
6,TTGCAGATTTTATAGCAGGTGG,-0.905
7,TATGGAGCAAATATAAAGCTAG,-0.121
8,TTCTTTTCCAAAGATATCTTGC,-0.431
9,TATTTTATCACATAGTAAGGAA,-0.329
10,TAGAAGCTGACCATACACTGGG,0.625
11,TTACATTTCTACGTTTGTCAGT,-0.228
12,TTTTCCAAAGATATCTTGCATT,-0.738

# Target: COQ3
# Experiment: as above
# Details: shRNA
row,Sequence,sensor-assay potency score (higher = more potent)
1,TAGGATTTGAACCATATGGTTC,-0.787
2,TAGTAATGAATAAAGAACCACC,-0.744
3,TTAATCTGTAGAGTCCCACTGA,0.477
4,TTCTTCACATAAACCGCCGAGG,-1.27
5,TTGAAAACATCAGATATCCAAG,-0.816
6,TATGGTTCTGTATTCATTGAAA,-1.12
7,TTAATGTTCTCATCCACAGGGT,0.284
8,TACCTGAAACTCTTTATTCTGT,-0.297
9,TAACACTTGACAGCAGCACTGT,-0.0361
10,TAGAGCATTCCTACCACTGTTT,-0.0231
11,AAACAGGAAAAGATCGTCCTGT,0.479
12,TTAGCTTGGAGCTCTTCTGTTT,-0.684

# Target: COQ9
# Experiment: as above
# Details: shRNA
row,Sequence,sensor-assay potency score (higher = more potent)
1,ATCATCACCAGCTCTGTTGTGT,-0.201
2,TTCATTGCATCATTAACCCGGT,0.189
3,TCCTCTTCTAGCACACGTGTGA,-0.72
4,TCTAGCACACGTGTGAGCCGGG,0.25
5,TATTAGGAACTGAAGAAGCAGC,-1.33
6,TTTCAAAGCTCTTTCAATCTGT,0.272
7,TTCTGCTCATCTGAAGACCTTA,-0.0401
8,TATTAGCTCACTGCCATCCTTC,-0.456
9,TAGTCCTCCTCCTCCTCGCCGC,-1.01
10,TTTTCAATCACACAGTTGCAGT,-1.24
11,TTGTGTTGTAGATGGCAGCCAG,-0.498
12,TTGGTCTGGTATTAGGAACTGA,-0.609

# Target: CORIN
# Experiment: as above
# Details: shRNA
row,Sequence,sensor-assay potency score (higher = more potent)
1,TTATTCAGACTGTTGTTCGGGT,0.501
2,TATTTGTAAGAATAACATCGGA,-0.524
3,TAAATCTGTCTTTTAATCCATT,-1.02
